# Screening data (PubChem)
# In the library only some 2.4% were active in any assay of this set; here they are far more common.
# LNCaP diff act – activators of LNCaP prostate cell differentiation. 24,000 tested, 0.56% active. side scatter shift, % at 10 µM. flow cytometry side scatter, 4 d;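 active = side scatter shift above 30%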;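 note: androgen-responsive LNCaP prostate cancer cells in charcoal-stripped serum medium; percent of cells past a gate set so DMSO wells show 10% shift; higher shift means more granular cells and more differentiation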
# VLA-4 antagonist – inhibitors of LDV-FITC ligand binding to Mn2+-activated human VLA-4 integrin. P13612. Jurkat cells, LDV-FITC binding with Mn2+, flow cytometry; 100% = Mn2+-driven binding gain fully reversed. inhibition, % at 10 µM (by protocol). 24,000 tested, 0.2% active. AID 529;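 active = inhibition above 50%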;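 note: 0% = Mn2+ stimulated cells lacking compound and 100% = ligand binding without Mn2+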
# VLA-4 agonist – allosterically activates the human VLA-4 integrin | Jurkat cells, LDV-FITC binding, flow cytometry | activation, % at 10 µM (by protocol) | 24,000 tested, under 10 active | AID 528;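 active = fluorescent ligand binding to cells raised by more than 40% of the manganese-induced maximum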;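 note: 0% = ligand binding without compound and 100% = manganese-stimulated maximal binding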
# Autofluor Jurkat – counter-screen for VLA-4 integrin: compound autofluorescence in Jurkat cells; fluorescence ratio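 (tested at 10 µM compound in the well)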; flow cytometry; stronger effect = higher value; 1 = vehicle-only cell background; 24,000 tested, 0.61% active;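 active = fluorescence ratio above 2.44, which is 1 plus 3 SD of all ratios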;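 note: green fluorescence of cells measured with 488 nm excitation and 530 nm emission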
# FPR binder – human FPR ligand, with FPRL1 counter-screen; FPR-expressing cells, fluorescent ligand binding, flow cytometry; P21462; inhibition, % (no concentration beside the values); 24,000 tested, 0.74% active;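 note: 0% = buffer wells and 100% = receptor blocker peptide wells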
# FPRL1 binder – ligands of human FPRL1, also counter-screen for FPR ligands | P25090 | FPRL1-expressing cells, fluorescent ligand binding inhibition, flow cytometry | inhibition, % (no concentration beside the values) | 24,000 tested, 0.3% active;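 note: 0% = buffer alone and 100% = receptor blocker peptide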
# The depositor's hits bear a star. Cut-off read from the data, not from the text of the source, unless noted: active = inhibition above about 30%; inconclusive = no clear call, values can overlap the other calls; inactive = below that.
SMILES,LNCaP diff act,VLA-4 antagonist,VLA-4 agonist,Autofluor Jurkat,FPR binder,FPRL1 binder
CCCNS(=O)(=O)c1ccc(OCC(=O)N2CCN(Cc3ccccc3)CC2)cc1,13,-9,3,1.1,-5,2
[N-]=[N+]=CC(=O)OC[C@H](N)C(=O)O,3,-10,0,1,4,-1
CC1=C(C(=O)OC(C)C)[C@]2(C(=O)N(CC(N)=O)c3ccccc32)C(C#N)=C(N)O1,2,-4,-2,0.95,24,50*
O=C(COc1ccc2ccccc2c1)N1CCN(C2CCN(Cc3ccccc3)CC2)CC1,46*,-12,1,1.1,-6,-8
